Measured values reported in PubChem BioAssay (NCATS).
Inconclusive results are not listed. The call rests on the fitted dose curve; in most records, active means well fitted curve in either direction with a large enough effect (not every such curve was filed as active); inconclusive means small, poorly fitted or top-dose-only effect, or another doubt; inactive means flat fitted curve, though single readings scatter.

test: AP1 Signaling Pathway (AID 357); conditions: ME-180 (cervical carcinoma) AP-1-bla reporter, EGF-induced, beta-lactamase ratio, 5 h; at 17.2 µM (top of the series) unless noted;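 further: ME-180 reporter cells stimulated with EGF at its EC50 level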
Method in brief: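 In this screen, ME-180 cells in Opti-MEM with 0.5% dialyzed FBS received EC50 EGF and compound titrations for 5 h. AP-1 reporter beta-lactamase was detected via CCF4 ratio, giving AC50 for positive and negative modulators.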
On the % scale 0 is the no-effect control and ±100 the full control effect.

Activity change, negative = inhibition, inactive:
COC(=O)c1c(-n2cnnn2)sc(C)c1C -20.5%, Clc1ccc2nc(CSc3nc4ccccc4o3)cn2c1 -4.14%, COC(=O)C(C)Sc1nc2c(c(=O)n(C)c(=O)n2C)n1CCC(C)C (stereo not drawn) -4.73%, CCOC(=O)CC1=NC(=O)CS1 2.69%, Cc1cc(COc2ccccc2OCCN2CCN(C)CC2)no1 21.4%, S=c1[nH]nc(-c2ccco2)n1Cc1ccccc1 6.39%, CC1(C)CC(=O)C(C=NCCN2CCN(C(=O)C34CC5CC(CC(C5)C3)C4)CC2)=C(O)C1 -9.89%, Cc1cc(C)nc(CC(N)=O)n1 0.0367%, CN(C)c1ccc(C2C3C(=O)N(c4ccc(C(=O)O)cc4)C(=O)C3ON2c2ccccc2)cc1 (stereo not drawn) -1.48%, C=CCNc1sc(C(=O)C2CC2)c(N)c1C#N -5.75%, O=C(NCCCN1CCOCC1)C1(c2ccccc2)CCOCC1 3.71%, CCOc1ccc(-n2c3nc4ccccc4nc3c3c(=O)n(Cc4ccco4)cnc32)cc1 -1.51%, Nc1nnnn1/N=C/c1ccccn1 -1.28%, CCN(CC)c1ncc(C)c(=O)[nH]1 16.3%, OCCNC1=NCCN1 -9.49%, O=C(OCCN1CCOCC1)c1ccc(OCCN2CCOCC2)cc1 1.65%, COc1ccc2cnn(-c3ccccc3C)c(=O)c2c1OC 10.7%, Cc1c(/C(O)=C2/C(=O)C(=O)N(CCN3CCOCC3)C2c2cccnc2)cnn1-c1ccccc1 (stereo not drawn) -11.6%
